Data on 36 compounds can be found in publication PMC5540273 (PLoS ONE, 2017).

Structures are written as SMILES.
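Further: KINOMEscan kinase panel screen.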

The test system of one test is PLK3. Particulars: concentration: 1 μM, replicates: in singlicate; n = 1.
With `Fc1cccc(COc2ccc(Nc3ncnc4cc[nH]c34)cc2Cl)c1`, the “%Inh” value is 23%.

In the case of `O=C(CCO)NCCn1ccc2ncnc(Nc3ccc(Oc4cccc(C(F)(F)F)c4)c(Cl)c3)c21`, the “%Inh” value worked out at 0%.

On to `COc1cc2c(Nc3cccc(NC(=O)c4ccccc4)c3)ncnc2cc1OCCCN1CCOCC1` [GSK223810], for which the “%Inh” value is recorded as 0%.

On to `Cl.Cn1ccc(-c2cccc(Nc3ccnc4cc(-c5nccs5)ccc34)c2)n1` [GW525701], for which the “%Inh” value worked out at 0%.

Consider `Nc1n[nH]c2nnc(-c3ccccc3)cc12` [SB-517389], for which the “%Inh” value came out at 33%.

Consider `Fc1cccc(COc2ccc(Nc3ncnc4nn5ccccc5c34)cc2Cl)c1` [GW689066], for which the “%Inh” value is given as 0%.

With `CN1c2ccc(-c3ccc(C(=O)NCCO)cc3)cc2-c2[nH]ncc2S1(=O)=O`, the “%Inh” value is 0%.

Take `Clc1cccc(-c2nc(Nc3ccncc3)c3ccccc3n2)c1` [GW873004]: the “%Inh” value was 0%.

Consider `COc1ccc(Nc2nccc(N3CCC(NC(=O)c4cccc(NC(C)=O)c4)C3)n2)cc1` (stereo not drawn) [GSK1379732], for which the “%Inh” value is on record as 0%.

`COc1ccc(Nc2nccc(N3CCC(NC(=O)Nc4ccc5c(c4)OCO5)C3)n2)cc1` (stereo not drawn) [GSK1379745]: the “%Inh” value is given as 0%.

In the case of `COC(=O)c1c(-c2ccccc2)c2cc(Cl)ccc2c(=O)n1Cc1ccc(S(C)(=O)=O)cc1`, the “%Inh” value amounted to 9%.

Turning to `Cc1ccc(NC(=O)c2cccc(C#N)c2)cc1-c1ccc(C(=O)Nc2ccncc2)cc1` [GSK1398463], the “%Inh” value is 0%.

Consider `O=C(c1ccc(-c2cc(-c3c[nH]nc3-c3ccccn3)ccn2)cc1)N1CCCC1` [GW792479], for which the “%Inh” value worked out at 12%.

For the compound `O=c1cc(N2CCOCC2)nc2n(Cc3cccc(Cl)c3)ccn12` [GSK2296823], the “%Inh” value was determined as 0%.

With `Cn1cc(-c2ccc3c(c2)CCN3C(=O)Cc2cccc(C(F)(F)F)c2)c2c(N)ncnc21` [GSK2606414], the “%Inh” value stood at 0%.

Turning to `CSc1ccc(NC2=C(c3ccccc3Cl)C(=O)NC2=O)cc1` [SB-342411], the “%Inh” value is given as 0%.

In the case of `FC(F)(F)c1cc(Nc2nccc(-c3c(-c4ccc(Cl)cc4)nn4ncccc34)n2)ccc1Cl` [GW829351], the “%Inh” value is on record as 3%.

For `Nc1nc(-c2ccc3c(N)n[nH]c3c2)cc(N2CCCCC2)n1` [GSK2228768], the “%Inh” value is reported as 0%.

As to `Nc1nc(-c2cccnc2)c(-c2ccnc3ccccc23)s1` [GW684083], the “%Inh” value is listed as 0%.

On to `O=C(Nc1ccccc1)Nc1ccc(Oc2ccc3nccn3n2)cc1`, for which the “%Inh” value worked out at 15%.

Regarding `O=C(Nc1ccccc1F)NC1CCN(c2ccnc(Nc3ccc(F)cc3)n2)C1` (stereo not drawn) [GSK1379722], the “%Inh” value is 0%.

On to `CNc1nccc(-c2c(-c3ccc(F)cc3)ncn2CCCN2CCOCC2)n1` [SB-222516], for which the “%Inh” value is 0%.

As to `CCn1c(-c2ccncc2)nc2cnccc21` [SB-735216], the “%Inh” value is on record as 16%.

Consider `Fc1cccc(COc2ccc(Nc3ncnc4sc(-c5ccc[nH]5)cc34)cc2Cl)c1` [GW707818], for which the “%Inh” value stood at 19%.

With `N#Cc1ccc(Oc2ccc(Nc3ncnc4cc[nH]c34)cc2Cl)cc1`, the “%Inh” value stood at 11%.

For the compound `Cc1cc(N2CCC(NS(=O)(=O)c3ccc(F)cc3)CC2)nc(Nc2cccc(C#N)c2)n1.O=C(O)C(F)(F)F` [GSK1653537], the “%Inh” value worked out at 0%.

In the case of `CC(C)(C)OC(=O)NC1CCCN(c2cc(-c3ccc4c(N)n[nH]c4c3)nc(N)n2)C1` (stereo not drawn) [GSK2286096], the “%Inh” value was 0%.

With `Fc1ccc(-c2ncn(CCCNCc3ccccc3)c2-c2ccncc2)cc1`, the “%Inh” value was 13%.

With `Cc1ccc(C)c(NC(=O)NCCNc2ccnc(Nc3ccc(F)cc3)n2)c1` [GSK1379878], the “%Inh” value was determined as 0%.

Regarding `CSc1nn2c(=O)cc(N3CCOCC3)nc2n1Cc1cccc(Cl)c1Cl` [GSK2347225], the “%Inh” value worked out at 5%.

On to `c1ccc(-c2ccc3c(-c4ccnc(Nc5ccc6c(c5)OCCO6)n4)cnn3n2)cc1` [GW818941], for which the “%Inh” value amounted to 0%.

As to `CCc1nc(-c2cccc(N(C)S(=O)(=O)c3ccccc3)c2)c(-c2ccnc(Nc3ccc(N4CCN(C(C)=O)CC4)nc3)n2)s1` [GSK1645895], the “%Inh” value turned out to be 0%.

On to `Cl.Cl.c1ccc(-c2cc3ccncc3cc2OC2CCNCC2)cc1` [GSK1122999], for which the “%Inh” value is 0%.

Take `CS(=O)(=O)CCNCc1nc(-c2ccc3ncnc(Nc4ccc(OCc5cccc(F)c5)c(Cl)c4)c3c2)cs1.Cl` [GW583340]: the “%Inh” value is 0%.

Consider `Cc1cccc(-c2nc(Nc3ccc4[nH]nnc4c3)c3ccccc3n2)n1` [GW867587], for which the “%Inh” value is on record as 0%.

In the case of `Nc1nc(-c2ccccn2)c(-c2ccnc3ccccc23)s1` [GW548057], the “%Inh” value worked out at 0%.

The subject of the next test is PLK4. The note with it: concentration: 1 μM, replicates: in singlicate; n = 1.
As to `Fc1cccc(COc2ccc(Nc3ncnc4cc[nH]c34)cc2Cl)c1`, the “%Inh” value is on record as 27%.

Turning to `O=C(CCO)NCCn1ccc2ncnc(Nc3ccc(Oc4cccc(C(F)(F)F)c4)c(Cl)c3)c21`, the “%Inh” value worked out at 0%.

Regarding `COc1cc2c(Nc3cccc(NC(=O)c4ccccc4)c3)ncnc2cc1OCCCN1CCOCC1` [GSK223810], the “%Inh” value stood at 17%.

Regarding `Cl.Cn1ccc(-c2cccc(Nc3ccnc4cc(-c5nccs5)ccc34)c2)n1` [GW525701], the “%Inh” value amounted to 5%.

In the case of `Nc1n[nH]c2nnc(-c3ccccc3)cc12` [SB-517389], the “%Inh” value is 9%.

On to `Fc1cccc(COc2ccc(Nc3ncnc4nn5ccccc5c34)cc2Cl)c1` [GW689066], for which the “%Inh” value is 0%.

Take `CN1c2ccc(-c3ccc(C(=O)NCCO)cc3)cc2-c2[nH]ncc2S1(=O)=O`: the “%Inh” value was found to be 25%.

In the case of `Clc1cccc(-c2nc(Nc3ccncc3)c3ccccc3n2)c1` [GW873004], the “%Inh” value is 0%.

On to `COc1ccc(Nc2nccc(N3CCC(NC(=O)c4cccc(NC(C)=O)c4)C3)n2)cc1` (stereo not drawn) [GSK1379732], for which the “%Inh” value came out at 0%.

For `COc1ccc(Nc2nccc(N3CCC(NC(=O)Nc4ccc5c(c4)OCO5)C3)n2)cc1` (stereo not drawn) [GSK1379745], the “%Inh” value stood at 0%.

Take `COC(=O)c1c(-c2ccccc2)c2cc(Cl)ccc2c(=O)n1Cc1ccc(S(C)(=O)=O)cc1`: the “%Inh” value came to 26%.

Regarding `Cc1ccc(NC(=O)c2cccc(C#N)c2)cc1-c1ccc(C(=O)Nc2ccncc2)cc1` [GSK1398463], the “%Inh” value came out at 2%.

On to `O=C(c1ccc(-c2cc(-c3c[nH]nc3-c3ccccn3)ccn2)cc1)N1CCCC1` [GW792479], for which the “%Inh” value stood at 0%.

Regarding `O=c1cc(N2CCOCC2)nc2n(Cc3cccc(Cl)c3)ccn12` [GSK2296823], the “%Inh” value came out at 0%.

Turning to `Cn1cc(-c2ccc3c(c2)CCN3C(=O)Cc2cccc(C(F)(F)F)c2)c2c(N)ncnc21` [GSK2606414], the “%Inh” value came to 15%.

For `CSc1ccc(NC2=C(c3ccccc3Cl)C(=O)NC2=O)cc1` [SB-342411], the “%Inh” value amounted to 13%.

Consider `FC(F)(F)c1cc(Nc2nccc(-c3c(-c4ccc(Cl)cc4)nn4ncccc34)n2)ccc1Cl` [GW829351], for which the “%Inh” value was 7%.

In the case of `Nc1nc(-c2ccc3c(N)n[nH]c3c2)cc(N2CCCCC2)n1` [GSK2228768], the “%Inh” value amounted to 0%.

As to `Nc1nc(-c2cccnc2)c(-c2ccnc3ccccc23)s1` [GW684083], the “%Inh” value was 0%.

For the compound `O=C(Nc1ccccc1)Nc1ccc(Oc2ccc3nccn3n2)cc1`, the “%Inh” value stood at 0%.

Regarding `O=C(Nc1ccccc1F)NC1CCN(c2ccnc(Nc3ccc(F)cc3)n2)C1` (stereo not drawn) [GSK1379722], the “%Inh” value is listed as 0%.

In the case of `CNc1nccc(-c2c(-c3ccc(F)cc3)ncn2CCCN2CCOCC2)n1` [SB-222516], the “%Inh” value came out at 0%.

In the case of `CCn1c(-c2ccncc2)nc2cnccc21` [SB-735216], the “%Inh” value turned out to be 0%.

Regarding `Fc1cccc(COc2ccc(Nc3ncnc4sc(-c5ccc[nH]5)cc34)cc2Cl)c1` [GW707818], the “%Inh” value worked out at 0%.

With `N#Cc1ccc(Oc2ccc(Nc3ncnc4cc[nH]c34)cc2Cl)cc1`, the “%Inh” value amounted to 21%.

Consider `Cc1cc(N2CCC(NS(=O)(=O)c3ccc(F)cc3)CC2)nc(Nc2cccc(C#N)c2)n1.O=C(O)C(F)(F)F` [GSK1653537], for which the “%Inh” value worked out at 0%.

Turning to `CC(C)(C)OC(=O)NC1CCCN(c2cc(-c3ccc4c(N)n[nH]c4c3)nc(N)n2)C1` (stereo not drawn) [GSK2286096], the “%Inh” value amounted to 10%.

In the case of `Fc1ccc(-c2ncn(CCCNCc3ccccc3)c2-c2ccncc2)cc1`, the “%Inh” value is given as 32%.

As to `Cc1ccc(C)c(NC(=O)NCCNc2ccnc(Nc3ccc(F)cc3)n2)c1` [GSK1379878], the “%Inh” value came to 0%.

Regarding `CSc1nn2c(=O)cc(N3CCOCC3)nc2n1Cc1cccc(Cl)c1Cl` [GSK2347225], the “%Inh” value is given as 13%.

As to `c1ccc(-c2ccc3c(-c4ccnc(Nc5ccc6c(c5)OCCO6)n4)cnn3n2)cc1` [GW818941], the “%Inh” value is listed as 0%.

For `CCc1nc(-c2cccc(N(C)S(=O)(=O)c3ccccc3)c2)c(-c2ccnc(Nc3ccc(N4CCN(C(C)=O)CC4)nc3)n2)s1` [GSK1645895], the “%Inh” value was 8%.

With `Cl.Cl.c1ccc(-c2cc3ccncc3cc2OC2CCNCC2)cc1` [GSK1122999], the “%Inh” value was determined as 9%.

With `CS(=O)(=O)CCNCc1nc(-c2ccc3ncnc(Nc4ccc(OCc5cccc(F)c5)c(Cl)c4)c3c2)cs1.Cl` [GW583340], the “%Inh” value stood at 3%.

Consider `Cc1cccc(-c2nc(Nc3ccc4[nH]nnc4c3)c3ccccc3n2)n1` [GW867587], for which the “%Inh” value turned out to be 0%.

Take `Nc1nc(-c2ccccn2)c(-c2ccnc3ccccc23)s1` [GW548057]: the “%Inh” value was 14%.
